Source: PubChem BioAssay (NCATS)
Results filed as inconclusive are left out. Values without a mark were called inactive. Activity calls are given as the source filed them. Calls come from the whole dose curve; as a rule, active = well fitted inhibition curve with a large enough effect; inconclusive = small, poorly fitted or top-dose-only effect, or effect the other way; inactive = flat fitted curve, though single readings scatter.

experiment: qHTS for Inhibitors of Plasmodium falciparum (CP250) proliferation (AID 504320);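 note: plate controls were DMSO vehicle for no effect and 0.29 µM artemisinin control for full effect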; conditions: P. falciparum CP250 in erythrocytes, SYBR Green DNA, 72 h; series mostly up to 6.7 µM; activity change, negative = inhibition: at the top concentration
How it was run: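 Parasite growth measured as SYBR Green DNA fluorescence (ex 485, em 535 nm) after overnight lysis following 72 h culture at 37 °C, 0.3% parasitemia, 2.5% hematocrit. Values normalized against DMSO and 0.29 uM artemisinin controls, with plate-stack correction.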

Structure (SMILES)	activity change, negative = inhibition [%]	Potency
COC(=O)C1=C(C(=O)OC)[C@@H]2N(C)c3ccc(OC)cc3[C@@]23C[C@@H](C(=O)OC)N(C(=O)C2CCC2)C3=N1	-4.18	
CC#CCN1C(=O)N[C@@H](c2ccccc2)C(C(=O)OC)=C1C	3.23	
COCCN1C(=O)N(C)[C@@H](c2ccccc2)C(C(C)=O)=C1C	1.27	
COC(=O)C1=C(C(=O)OC)[C@@H]2N(C)c3ccccc3[C@@]23C[C@@H](CO)N=C3N1	7.84	
COc1ccc(C2=CC3=C(Br)C(=O)C(C)(OC(=O)c4cnc5ccccc5n4)C(=O)C3=CO2)cc1 (stereo not given)	3.82	
COC(=O)N[C@H](CC(C)=O)c1ccc(Cl)cc1	-1.73	
CC(C)OCCCN1C=C2C(=O)C(C)(OC(=O)CCc3ccccc3)C(=O)C=C2C=C1c1ccc(C#N)cc1 (stereo not given)	0.0643	
CCOC(=O)CNC(=O)O[C@@H]1C(=O)c2cc(OC)ccc2O[C@H]1c1ccc(OC)c(Br)c1	-2.02	
COC/C=C/C1=CC2=CC(=O)C(C)(OC(=O)c3cnc4ccccc4n3)C(=O)C2=CN1CC(C)C (stereo not given)	0.311	
CC1(OC(=O)CCc2ccccc2)C(=O)C=C2C=C(c3ccc(C#N)cc3)N(C3CC3)C=C2C1=O (stereo not given)	4.57	
COC/C=C/C1=CC2=CC(=O)C(C)(OC(=O)c3cnc4ccccc4n3)C(=O)C2=CN1c1ccccc1 (stereo not given)	-0.779	
CC[C@H](C)[C@@H](NC(=O)O[C@@H]1C(=O)c2cc(Br)ccc2O[C@H]1c1cccc(OC)c1)C(=O)OC	-3.67	
COC(=O)CCC(=O)OC1(C)C(=O)C2=CN(CC(C)C)C(c3ccc(OC)cc3)=CC2=C(Br)C1=O (stereo not given)	0.119	
CCOC(=O)CN1C(=O)NC(c2cccc(C(F)(F)F)c2)C(C(C)=O)=C1C (stereo not given)	3.18	
CCOC(=O)CN1C(=O)N[C@@H](c2cccs2)C(C(=O)OC)=C1C	3.68	
CCN1C(=O)NC(c2ccc(Br)cc2)C(C(=O)OC)=C1C (stereo not given)	2.84	
COC(=O)C1=C(C)N(Cc2ccccc2)C(=O)N[C@H]1c1ccc(Br)cc1	2.39	
CC1(OC(=O)CCc2ccccc2)C(=O)C=C2C=C3CCCN3C=C2C1=O (stereo not given)	3.44	
COC(=O)CCCC1=CC2=CC(=O)C(C)(OC(=O)c3cccs3)C(=O)C2=CN1c1ccc(CO)cc1 (stereo not given)	4.68	
COC(=O)C1=C(C(=O)OC)[C@@H]2N(Cc3ccccc3)c3ccccc3[C@@]23C[C@@H](C(=O)OC)N(C(=O)NCCBr)C3=N1	3.36	

Structure (SMILES)	activity change, negative = inhibition [%]	Potency
COC(=O)C1=C(C(=O)OC)[C@@H]2N(C)c3ccccc3[C@@]23C[C@@H](CO)N(C(=O)c2ccco2)C3=N1	-3.03	
COC(=O)C1=C(C)N(Cc2ccccc2)C(=O)N[C@H]1c1cccs1	2.9	
COC/C=C/C1=CC2=CC(=O)C(C)(OC(=O)c3cnc4ccccc4n3)C(=O)C2=CN1C1CCCCC1 (stereo not given)	2.64	
CC(C)C(=O)N[C@@H]1CCCN1C(=O)C=Cc1ccccc1	0.988	
CCCCC1=CC2=C(c3ccco3)C(=O)C(C)(OC(=O)c3ccc(OC)cc3)C(=O)C2=CN1CC(C)C (stereo not given)	3.46	
COC(=O)CCCC1=CC2=CC(=O)C(C)(OC(=O)c3cccs3)C(=O)C2=CN1Cc1ccc2c(c1)OCO2 (stereo not given)	0.0446	
COC(=O)C1=C(C(=O)OC)[C@@H]2N(C)c3ccccc3[C@@]23C[C@@H](C(=O)OC)N(S(=O)(=O)c2ccc(C#N)cc2)C3=N1	8.13	
CC1(OC(=O)CCc2ccccc2)C(=O)C=C2C=C(c3ccc(C#N)cc3)N(CCc3ccccn3)C=C2C1=O (stereo not given)	0.874	
COC/C=C/C1=CC2=CC(=O)C(C)(OC(=O)c3cnc4ccccc4n3)C(=O)C2=CN1C(CO)CO (stereo not given)	3.24	
O=C1c2cc(Br)ccc2O[C@@H](c2ccc3c(c2)OCO3)[C@@H]1O	-0.52	
COC(=O)CCC(=O)OC1(C)C(=O)C2=CN(CC3CC3)C(c3ccc(OC)cc3)=CC2=C(Br)C1=O (stereo not given)	-6.44	
CCCCC1=CC2=CC(=O)C(C)(OC(=O)CC)C(=O)C2=CN1CCN1CCOCC1 (stereo not given)	-0.935	
C=CC[C@]1(C(=O)OC)C=C[C@H](C)[C@@H](c2ccccc2)N1C(=O)C(F)(F)F	7.05	
COC(=O)[C@@H]1[C@H](CCc2ccccc2)NC(=O)N(Cc2ccccc2)[C@@H]1C	4.68	
COC(=O)C1=C(C(=O)OC)[C@@H]2N(C)c3ccccc3[C@@]23C[C@@H](C(=O)OC)N(S(=O)(=O)c2ccc(C)cc2)C3=N1	5.41	
COc1ccc(N2C=C3C(=O)C(C)(OC(=O)CCc4ccccc4)C(=O)C=C3C=C2c2ccc(C#N)cc2)cc1 (stereo not given)	-0.74	
CC1(OC(=O)c2ccc(Cl)nc2)C(=O)C=C2C=C(C3CC3)OC=C2C1=O (stereo not given)	6.5	
COC(=O)CCCC1=CC2=CC(=O)C(C)(OC(=O)c3cccs3)C(=O)C2=CN1CCCCO (stereo not given)		inactive
COCCN1C(=O)N[C@@H](c2ccccc2)[C@@H](C(=O)OC)[C@H]1C	4.28	
COCCN1C=C2C(=O)C(C)(OC(=O)CCC(=O)OC)C(=O)C(Br)=C2C=C1c1ccc(OC)cc1 (stereo not given)	-4.25	
